Test in all cases: qHTS profiling for inhibitors of Plasmodium falciparum proliferation (AID 504749); note: nearly all actives have a fitted effect of over 60% in size
Settings in all cases: P. falciparum in erythrocytes, SYBR Green DNA, 72 h; series mostly up to 28.7 µM
Background: qHTS replaces the single test concentration by a dilution series.

For one assay, the system named is C2A. An outline of the steps:
(§1)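 Infected RBCs, 0.3% parasitemia/2.5% Hct final; cpd 72 h, 37 C, 5% CO2; lysis buffer with saponin/triton/SYBR Green I, o/n RT dark; FI 485/535; norm. to artemisinin (0.29 uM) and DMSO.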

A further assay deals with CP185. Summed up: as §1
For a further assay, the system named is CP191. An outline of the steps: as §1
A further assay has as its system CP194. An outline of the steps:
as §1

A further assay has as its system CP201. Summed up:
as §1

A further assay has as its system CP211. Summed up:
as §1

A further assay concerns CP217. An outline of the steps:
as §1

The subject of another assay is CP192. Summed up:
as §1

For another assay, the system named is CP215. An outline of the steps: as §1
For a further assay, the system named is CP203. Summed up:
as §1

Results filed as inconclusive are left out. Active and inactive are the calls of the source. Calls come from the whole dose curve; as a rule, active = well fitted inhibition curve with a large enough effect; inconclusive = small, poorly fitted or top-dose-only effect; inactive = flat fitted curve, though single readings scatter.
Potency is the fitted concentration of half-maximal effect.

For the compound `COc1ccc(CN2CCN(C(c3ccc(F)cc3)c3ccc(F)cc3)CC2)c(OC)c1OC`, the Potency is 12.6 µM (active) in the assay with C2A; 10 µM (active) in the assay with CP185; 7.94 µM (active) in the assay on CP191; 15.1 µM (active) with CP194; 15.1 µM (active) with CP201; 16.9 µM (active) with CP211. Besides, the Potency in the assay on CP217 was 11.2 µM (active).

`CC(=O)c1ccc2c(c1)N(CCCN1CCC(CCO)CC1)c1ccccc1S2`: the Potency result in the assay with C2A, with CP185, with CP191, in the assay on CP192, with CP201 and in the assay on CP211 was “inactive” each time. Further, in the assay with CP217, the Potency entry is “inactive”.

For `CCN(CC)CCOC(=O)C(c1ccccc1)C1CCCCC1` (centres undefined), the Potency entry in the assay with C2A, in the assay on CP185, in the assay on CP191, with CP192, with CP201 and in the assay with CP211 was “inactive” each time. Further, the Potency entry in the assay with CP217 is “inactive”.

On to `CN(C(=O)CN(CCO)CC(=O)N(C)C(C)(C)Cc1ccccc1)C(C)(C)Cc1ccccc1`, for which the Potency entry with C2A, with CP185, with CP191, with CP192, with CP201 and with CP211 was “inactive” throughout. Moreover, in the assay on CP215, the Potency result was “inactive”.

For the compound `Cc1cc(N)c2cc(NC(=O)Nc3ccc4nc(C)cc(N)c4c3)ccc2n1`, the Potency in the assay on C2A is 10 µM (active); in the assay with CP185 it was 11.2 µM (active); in the assay with CP191, 0.631 µM (active); in the assay on CP192 it was 3.79 µM (active); in the assay with CP211, 3.79 µM (active); in the assay with CP217, 8.91 µM (active).

On to `CCOc1ccc(Cc2nccc3cc(OCC)c(OCC)cc23)cc1OCC`, for which the Potency result in the assay with C2A, in the assay on CP185, with CP192 and with CP203 was “inactive” in each case.

`Cc1ccc(O)c2ncccc12`: the Potency result in the assay with C2A, with CP185, in the assay with CP191, in the assay with CP192, in the assay on CP201 and in the assay on CP211 was “inactive” each time. In addition, the Potency result with CP215 and in the assay with CP217 was “inactive” each time.

Regarding `C#C[C@]1(OC(C)=O)CC[C@H]2[C@@H]3CCC4=C[C@@H](OC(C)=O)CC[C@@H]4[C@H]3CC[C@@]21C`, the Potency entry with C2A, with CP185, in the assay on CP191, with CP194, with CP201 and with CP203 was “inactive” throughout. The Potency result in the assay on CP211, with CP215 and in the assay on CP217 was “inactive” in each case.

Regarding `CC(C)COC(=O)c1ccc(N)cc1`, the Potency entry with C2A, with CP185, in the assay on CP191, with CP192, in the assay with CP194 and in the assay on CP211 was “inactive” throughout. For the same compound, the Potency result with CP215 and in the assay on CP217 was “inactive” in each case.

In the case of `Cc1cccc(C)c1NC(=O)CN1CCN(CCCC(c2ccc(F)cc2)c2ccc(F)cc2)CC1`, the Potency entry in the assay with C2A, with CP185, with CP191, with CP192, in the assay on CP201 and with CP211 was “inactive” throughout. Moreover, the Potency entry in the assay with CP215 is “inactive”.

Turning to `Cc1c(C)n(Cc2ccccc2)c2ccc(C(=O)OCCN(C)C)cc12`, the Potency entry in the assay with C2A, in the assay on CP185, with CP191, in the assay on CP192, with CP194 and with CP211 was “inactive” in each case. Further, in the assay with CP217, the Potency result was “inactive”.

On to `Oc1ccc(Cl)c2cccnc12`, for which the Potency result in the assay on C2A, with CP185, in the assay with CP192, with CP194, in the assay with CP201 and in the assay with CP203 was “inactive” in each case. Moreover, the Potency entry with CP211, in the assay with CP215 and in the assay with CP217 was “inactive” in each case.

On to `O=C(Nc1ccc(Oc2ccc(Cl)cc2)c(Cl)c1)c1cc(I)cc(I)c1O`, for which the Potency entry in the assay on C2A, in the assay with CP185, with CP192, in the assay on CP194, with CP201 and with CP203 was “inactive” throughout. The Potency entry in the assay on CP211 was “inactive”. Moreover, the Potency in the assay with CP217 is 0.158 µM (active).

As to `CCOC(=O)c1cccc(N)c1`, the Potency entry in the assay with C2A, with CP185, in the assay with CP191 and in the assay on CP217 was “inactive” each time.

As to `COc1c(C)c2c(c(O)c1C/C=C(\C)CCC(=O)O)C(=O)OC2`, the Potency in the assay on C2A was 2.82 µM (active); in the assay with CP185 it was 3.16 µM (active); with CP191, 2.82 µM (active); in the assay with CP194 it was 4.55 µM (active); in the assay with CP201, 5.73 µM (active); with CP203, 3.22 µM (active). Moreover, the Potency in the assay on CP211 was 4.55 µM (active); with CP215, 3.22 µM (active); with CP217 it was 2.51 µM (active).

Regarding `Oc1c(I)cc(Cl)c2cccnc12`, the Potency with C2A is 11.2 µM (active); in the assay on CP185 it was 11.2 µM (active); in the assay with CP191 it was 11.2 µM (active); with CP217, 8.91 µM (active). Moreover, the Potency entry in the assay with CP194, in the assay with CP201, in the assay on CP203 and in the assay on CP211 was “inactive” throughout.

On to `O=C1OC(c2ccc(O)cc2)(c2ccc(O)cc2)c2ccccc21`, for which the Potency result in the assay on C2A, in the assay on CP185, in the assay on CP191, with CP194, in the assay on CP201 and in the assay with CP203 was “inactive” in each case. The Potency entry with CP211, in the assay on CP215 and with CP217 was “inactive” throughout.

Regarding `CN1CCN(C(c2ccccc2)c2ccccc2)CC1`, the Potency entry in the assay on C2A, in the assay with CP185, in the assay on CP191, in the assay on CP192, in the assay on CP201 and with CP211 was “inactive” in each case. For the same compound, in the assay on CP217, the Potency entry is “inactive”.

On to `OC(CCN1CCCCC1)(c1ccccc1)c1ccccc1`, for which the Potency entry with CP201 and with CP211 was “inactive” each time. In the assay on CP203, the Potency is 16.9 µM (active).

In the case of `CCCCc1nc(Cl)c(CO)n1Cc1ccc(-c2ccccc2-c2nn[nH]n2)cc1`, the Potency in the assay with CP211 was 6.75 µM (active); with CP217, 12.6 µM (active).

For `COc1cc(-c2ccc(=O)[nH]n2)ccc1OC(F)F`, the Potency result in the assay with C2A, in the assay on CP201 and in the assay with CP217 was “inactive” throughout.

For the origin of these results see PubChem BioAssay (NCATS).
